Epigenetic mod – qHTS Assay for Epigenetic Modulators | mouse C127i GFP locus derepression, cytometry, 30 h | Potency, µM (titrated, usually from 46.1 µM), for inactives: at the highest dose GFP derepression (activation) | 68,000 tested, 0.09% active | AID 597, 2007; note: % of control where 0% means no effect
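Locus derepression in mouse mammary C127i cells whose integrated CMV-GFP reporter is normally silent; GFP expression after 30 h compound treatment was quantified by counting fluorescent cells.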
Caspase-1 inhib – qHTS Assay for Allosteric/Competitive Inhibitors of Caspase-1. P29466. Caspase-1 enzyme, Ac-WEHD-AFC fluorogenic rate. 75,000 tested, 0.03% active. Potency, µM (highest dose often 57.5 µM), without a hit: top-dose activity change, negative = inhibition, hits mostly inhibitors. AID 900, 2007;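 note: potency is the fitted concentration of half-maximal effect; plate controls were vehicle for no effect and no substrate for full effect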
Ub-GFP proteasome – Ubiquitin-GFP Assay; 67,000 tested, under 10 active; Ubiquitin-GFP reporter cells, proteasome inhibition, GFP fluorescence; response scale: untreated = 0%, 10 µM MG-132 = 100%; Potency, µM (series often up to 45.9 µM), without a hit: at the highest dose activation (GFP accumulation), hits mostly activators; active = well fitted activation curve with a large enough effect, not every such curve was filed as active; inconclusive = small, poorly fitted or top-dose-only effect, or another doubt; inactive = no such curve, though single readings can be large or run the other way; note: potency is the fitted concentration of half-maximal effect
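U2OS Ub(G76V)-GFP reporter; O/N plating, 0.5% FBS; cpd 46 uM–2.9 nM, 4 h, 37 °C; GFP+ cell count, 488/515 nm; norm. to basal vs 10 uM MG-132; CRC fit.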
Casp7 inh – qHTS Assay for Allosteric/Competitive Inhibitors of Caspase-7; P55210; recombinant caspase-7, Ac-DEVD-AFC fluorescence rate; AID 889, 2007; 75,000 tested, 0.02% active; Potency, µM (titrated, usually from 57.5 µM), without a hit: top-dose activity change, negative = inhibition, actives largely listed as inhibitors; active = well fitted inhibition curve with a large enough effect in the main read-out, with a control signal flat, not every such curve was filed as active; inconclusive = small, poorly fitted or top-dose-only effect, or a change in a side signal; note: potency is the fitted concentration of half-maximal effect; % of control where 0% means no effect
HBB splicing – qHTS Assay for Modulators of Hemoglobin Beta Chain Splicing | HBB splicing reporter cell assay, activation; EGFP reporter with mutant IVS2-654 intron; response scale: normalised to 500 nM splice-correcting PNA | Potency, µM (top dose mostly 46.1 µM), for inactives: top-dose activation, actives largely listed as activators | 65,000 tested, 0.06% active; note: potency is the fitted concentration of half-maximal effect; 0% is about no effect
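Compounds were applied for 2 days to HeLa EGFP-654 cells, 500/well in Optimem with 2% FCS. The reporter's EGFP is disrupted by mis-splicing of beta-globin intron IVS2-654. Readout: summed well GFP fluorescence from 488 nm laser scanning; reference was 500 nM antisense […] 654 PNA.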
GBA activity – Glucocerebrosidase | purified enzyme, resorufin glucoside fluorescence (screen aimed at inhibitors), 20 min | Potency, µM | 48,000 tested, 1.1% active | AID 360, 2006; in the data active = potency below about 15 µM; inconclusive = mostly about 16 µM to 33 µM;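 note: potency is the fitted concentration of half-maximal effect; the screen sought inhibitors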
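Compounds titrated against 0.2 nM normal enzyme, 30 uM resorufin beta-D-glucopyranoside substrate, citrate/phosphate buffer with taurocholate and tween-20, pH 5.9. Reaction ran 20 min at room temperature; fluorescence (Ex 548/Em 600) gave AC50.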
Starred values were filed as active, the others as inactive; [ ] = dose if it differs, or a comment. Shown is part of a subset that was picked to be rich in hits. Unless noted, calls come from the whole dose curve; as a rule, active = well fitted curve in the direction sought with a large enough effect; inconclusive = small, poorly fitted or top-dose-only effect, or another doubt; inactive = no such curve, though single readings can be large; an effect the other way counts as inactive or inconclusive.

COC(=O)c1c(C)[nH]c(C(=O)COC(=O)Cc2ccc3c(c2)OCCO3)c1C was read as Epigenetic mod -2.3%, Caspase-1 inhib -2.0%, Ub-GFP proteasome 0.9%, Casp7 inh -4.1%, HBB splicing -2.4% and GBA activity 14.6*.
`CCOC(=O)C1CCCN(C(=O)c2cc3nc(-c4cccc(OC)c4)cc(C(F)(F)F)n3n2)C1` (stereo unspecified) gave Epigenetic mod 3.2%, Caspase-1 inhib inconclusive, Ub-GFP proteasome 7.5%, Casp7 inh inconclusive, HBB splicing -1.1% and GBA activity 7.22*.
`Cc1ccc(Nc2nc(N)nc(CN3CCN(Cc4ccc5c(c4)OCO5)CC3)n2)cc1Cl` gave Epigenetic mod 2.6%, Caspase-1 inhib -3.3%, Ub-GFP proteasome -10.4%, Casp7 inh -3.4%, HBB splicing 1.4%[1.84 µM] and GBA activity inconclusive.
Cc1cc(N2CCOCC2)nc2ccc(Cc3ccc4nc(N5CCOCC5)cc(C)c4c3)cc12 was read as Epigenetic mod -2.2%[9.22 µM], Caspase-1 inhib 0.6%[11.5 µM], Ub-GFP proteasome 5.5%[9.17 µM], Casp7 inh -2.9%[11.5 µM] and HBB splicing 1.0%[9.22 µM].
Screening CCC1(C)Cc2c(sc3c2c(=O)n(C)c2nnc(SCC(=O)c4ccccc4)n32)CO1 (stereo unspecified) returned Epigenetic mod 5.4%, Caspase-1 inhib -0.9%, Ub-GFP proteasome 6.9%, Casp7 inh -1.9% and HBB splicing -0.2%.
`Cc1ccc(Nc2nc(N)nc(CN3CCN(c4ccccc4)CC3)n2)cc1Cl` gave Epigenetic mod -2.2%, Caspase-1 inhib -3.5%, Ub-GFP proteasome 3.5%, Casp7 inh -4.0%, HBB splicing -4.1%[57.5 µM] and GBA activity 4.19*.
CN(C)S(=O)(=O)c1ccc(S(=O)(=O)N(Cc2ccccn2)Cc2ccco2)cc1 was read as Epigenetic mod 0.0%, Caspase-1 inhib -0.2%, Ub-GFP proteasome 1.7%, Casp7 inh 7.2%, HBB splicing -1.4% and GBA activity 6.66*.
CCOc1cccc(C2C(C#N)=C(N)Oc3cc(C)oc(=O)c32)c1OCC (stereo unspecified) was read as Epigenetic mod -6.0%[20.6 µM].
Screening CCOC(=O)c1c(C)[nH]c(C(=O)COC(=O)c2oc3ccc(OC)cc3c2C)c1C returned Epigenetic mod -1.0%, Caspase-1 inhib 2.9%, Ub-GFP proteasome 0.3%, Casp7 inh -0.9% and HBB splicing -1.2%.
Screening O=C(Cn1cnc2ccccc2c1=O)Nc1ccc2c(c1)CCC2 returned Epigenetic mod -2.5%, Caspase-1 inhib -1.9%, Ub-GFP proteasome 5.9%, Casp7 inh -3.4%, HBB splicing 0.5%[57.5 µM] and GBA activity >76.9.
For COc1ccc(NC(=O)CSc2nnc(-c3ccccn3)n2N)c(OC)c1 the results were Epigenetic mod 0.0%, Caspase-1 inhib -0.4%, Ub-GFP proteasome -0.7%, Casp7 inh 1.2%, HBB splicing 2.4%[1.84 µM] and GBA activity >76.9.
`O=C(O)c1cc(C(=O)O)cc(N2C(=O)c3ccccc3C2=O)c1` gave Epigenetic mod -3.4%[9.22 µM], Caspase-1 inhib 1.0%[11.5 µM], Ub-GFP proteasome 5.9%[9.17 µM], Casp7 inh 1.5%[11.5 µM] and HBB splicing -1.0%[9.22 µM].
For CCCCOc1ccc(C(=O)Nc2ccncc2)cc1 the results were Epigenetic mod -3.2%, Caspase-1 inhib 0.3%, Ub-GFP proteasome -3.1%, Casp7 inh 0.4%, HBB splicing -0.5% and GBA activity 6.2*.
`Cc1nnc(NC(=O)C2CCN(c3nnnn3-c3ccccc3)CC2)s1` gave Epigenetic mod 0.0%, Caspase-1 inhib 5.7%, Ub-GFP proteasome -1.0%, Casp7 inh -1.0%, HBB splicing -4.6% and GBA activity 8.69*.
CCN1CCN(c2cc(C)c3cc(NC(=O)c4cnccn4)ccc3n2)CC1 was read as Epigenetic mod 0.0%, Caspase-1 inhib -2.5%, Ub-GFP proteasome 1.3%, Casp7 inh -4.7% and HBB splicing -0.2%.
Screening COc1ccc(N2CCN(Cc3nc(N)nc(Nc4ccc(C)c(Cl)c4)n3)CC2)cc1 returned Epigenetic mod -2.0%, Caspase-1 inhib -1.8%, Ub-GFP proteasome 9.3%, Casp7 inh -3.8%, HBB splicing -0.6%[1.84 µM] and GBA activity 4.02*.
For CCCCOc1ccc(C(=O)NC)cc1 the results were Epigenetic mod 3.2%, Caspase-1 inhib -1.1%, Ub-GFP proteasome -4.1%, Casp7 inh 0.0%, HBB splicing -1.2% and GBA activity >76.9.
For CCCCN(C)C(=O)CCC(=O)Nc1ccc2nc(N3CCOCC3)cc(C)c2c1 the results were Epigenetic mod 3.2%, Caspase-1 inhib 0.2%, Ub-GFP proteasome -7.1%, Casp7 inh -3.2%, HBB splicing -0.7% and GBA activity 0.713*.
For Cc1cc(N2CCOCC2)nc2ccc(NC(=O)CCC(=O)N3CCC(C)CC3)cc12 the results were Epigenetic mod 1.1%, Caspase-1 inhib -2.2%, Ub-GFP proteasome -0.9%, Casp7 inh -0.7%, HBB splicing 0.3% and GBA activity 1.68*.
For c1ccc(Cn2nnnc2C(c2ccccn2)N2CCOCC2)cc1 (stereo unspecified) the results were Epigenetic mod 0.0%, Caspase-1 inhib 1.3%, Ub-GFP proteasome 4.0%, Casp7 inh -3.1% and GBA activity >76.9.
`Cc1cc(N2CCOCC2)nc2ccc(NC(=O)CCC(=O)N3CCCCC3)cc12` gave Epigenetic mod 2.2%, Caspase-1 inhib -2.8%, Ub-GFP proteasome -1.2%, Casp7 inh 0.0%, HBB splicing 7.6% and GBA activity 2.44*.
`CCN1CCN(c2cc(C)c3cc(NC(=O)Cc4ccc(OC)c(OC)c4)ccc3n2)CC1` gave Epigenetic mod -3.4%, Caspase-1 inhib -4.8%, Ub-GFP proteasome -3.1%, Casp7 inh -7.4% and HBB splicing -0.3%.
Screening O=C(CP(=O)(c1ccccc1)c1ccccc1)Nn1cnnc1 returned Epigenetic mod 0.2%, Caspase-1 inhib 0.3%, Ub-GFP proteasome -9.4%, Casp7 inh 0.2% and HBB splicing -5.4%.
CC(=O)CC1OC(=O)C(Br)=C1NCc1ccccc1 (stereo unspecified) was read as Epigenetic mod 12.6µM*, Caspase-1 inhib -2.4%, Ub-GFP proteasome -2.5%, Casp7 inh 2.4%, HBB splicing 5.7% and GBA activity >76.9.
`O=C(CSc1nc(-c2ccc(F)cc2)cs1)N1CCOCC1` gave Epigenetic mod -2.9%, Caspase-1 inhib 0.1%, Ub-GFP proteasome -2.9%, Casp7 inh -1.4%, HBB splicing 0.4% and GBA activity inactive.
`O=C(CC1Oc2ccccc2NC1=O)NCc1ccccc1` (stereo unspecified) gave Epigenetic mod -3.9%, Caspase-1 inhib 2.0%, Ub-GFP proteasome 17.6%, Casp7 inh -1.7% and HBB splicing -0.5%.

Source: PubChem BioAssay
